A selection follows.
aSyn 5UTR act – Activators working through SNCA 5'UTR binding (MLPCN). hit rate 7.1% among 300,000. activity score, % (tested at 7.5 µM), hits read low. alpha-synuclein 5'UTR reporter, activators screen. AID 1814; in the data active means activity score below about -60%
* hit, by the source's call.

SMILES	aSyn 5UTR act
Cc1ccc(SCCC(=O)N2CCC(C)CC2)cc1	-92*
O=C(Nc1ccccc1C(=O)NCCc1ccccc1)c1cnccn1	-68*
COc1cc(NC(=O)c2ccccc2Cl)ccc1NC(=O)c1ccco1	-195*
Cc1ccc(-c2csc(N=C(N)N)n2)cc1	-116*
C=CCn1c(NC(=O)c2ccc(C)cc2)nc2ccccc21	-111*
CCOC(=O)c1oc2ccccc2c1N	-90*
Cc1nc2c(sc3nc4c(cc32)COC(C)(C)C4)c(=O)n1CC(=O)NCc1ccco1	-69*
Nc1ccc(N=Nc2ccccc2O)c(N)c1	-136*
Cc1ccc(C2=N/C(=C\N(C)C)C(=O)O2)cc1	-144*
Cc1ccc(NC(=O)c2ccc(NCCN)c([N+](=O)[O-])c2)cc1Cl	-85*
O=C(NCCCc1ccccc1)c1ccccc1O	-140*
O=C(Nc1nc2ccccc2[nH]1)c1cccc([N+](=O)[O-])c1	-250*
c1ccc2sc(SCc3ccc(-c4nnco4)cc3)nc2c1	-156*
CCN1CCN(c2cc(C)c3cc(NC(=O)c4cccs4)ccc3n2)CC1	-109*
Cc1cc(Cl)ccc1OCC(=O)Nc1cccnc1	-108*
O=c1c2cc(N3CCOCC3)ccc2[nH]c(=S)n1Cc1ccc(Cl)cc1	-121*
COc1cccc(NC(=O)c2cnsn2)c1	-97*
O=C(Nc1cccnc1)c1cc2c(ccc3ccccc32)o1	-104*
CC(C(=O)N1CCCCC1)n1sc2ccccc2c1=O (centres undefined)	-134*
Cc1ccc(C(=O)CN2C(=O)c3ccccc3S2(=O)=O)cc1	109
Cc1cc(C(=O)Nc2sc3c(c2C#N)CCC(C)C3)cs1 (centres undefined)	-103*
O=C(/C=C/c1ccc(F)cc1)NCCC1=CCCCC1	-105*
CCSc1ccc(/C(N)=N/OC(=O)c2cccs2)cn1	-120*
OCc1cn(-c2ccccc2)nc1-c1cc2ccccc2o1	-179*
COc1cc(C(=O)c2cocc2C(=O)c2ccc3c(c2)OCO3)cc(OC)c1OC	67
SMILES	aSyn 5UTR act
O=C(NC(=S)NC1CCCCC1)c1ccccc1	-95*
COc1ccc(C(=O)N/N=C(\c2ccccc2)c2ccccn2)cc1	107
O=C(c1ccc2c(Cl)c3c(nc2c1)CCCC3)N1CCC(N2CCCCC2)CC1	-89*
CCSc1nc2ccccc2n1C(=O)/C=C/c1ccc(OC)c(OC)c1	-168*
c1ccc(CNc2c3ccccc3nc3ccccc23)cc1	-332*
Nc1nc(Cl)nc2ccc(Br)cc12	-123*
O=[N+]([O-])c1ccc(-c2ccc(/C=N/c3c(-c4ccco4)nc4ccccn34)o2)cc1	-75*
O=C(NC12CC3CC(CC(C3)C1)C2)c1ccc(-c2ccc(Cl)cc2)o1	-251*
Cc1nnc(Oc2ccccc2F)c2ccccc12	-94*
Cc1ccc(-c2nc3ccccc3s2)cc1NC(=O)c1ccc2c(c1)OCO2	-76*
CC(=O)Nc1ccc(C(=O)NCCc2ccccc2)cc1	-131*
COc1ccc(-c2cc3ccccc3oc2=O)cc1NC(=O)c1ccc([N+](=O)[O-])o1	-240*
C/C(=N\NC(=O)c1cc(-c2cccnc2)nc2ccccc12)c1ccccc1O	86
Cc1nc2cc(NC(=O)Nc3ccc(Br)cc3)ccc2o1	-192*
COc1ccc(N/C=C\C(=O)c2ccc(C)cc2)cc1OC	-84*
CN(C(=O)COc1ccccc1C(=O)NCCc1ccccc1)c1ccccc1	-98*
Cc1ccc2nc3ccc(N4CCCC4)nn3c(=O)c2c1	-163*
Cc1ccc(NC(=O)CCOc2ccccc2)cc1	-203*
COc1cccc(/C=N/n2c(N)nc3ccccc32)c1OC	-154*
Cc1cc(NC(=O)C(C)C)n(-c2nc3ccccc3s2)n1	-78*
Cc1ccc(-c2nnc(SCC(C)C)n2C)cc1	-146*
Cc1ccsc1C(=O)OCC(=O)NCCC1=CCCCC1	-81*
S=C(N/N=C/c1ccc(Cl)c(Cl)c1)Nc1ccccc1Cl	-81*
COCCn1c(C)cc(C(=O)Cn2nc(C(=O)O)c3ccccc3c2=O)c1C	-116*
Clc1c(CSc2nc3ccccc3o2)nc2sccn12	-117*
SMILES	aSyn 5UTR act
Cc1ncoc1C(=O)Nc1ccc(Oc2ccccc2)cc1	-104*
Fc1ccc(CCNC(=S)Nc2ccc(F)cc2)cc1	-76*
c1ccc2c(SCc3cn4ccccc4n3)nncc2c1	-70*
O=[N+]([O-])c1ccc(S(=O)(=O)Nc2cccc(-c3ccc(N4CCOCC4)nn3)c2)cc1	-83*
Cc1ccc(-c2nc(-c3cccnc3)no2)c(C)c1	-92*
Oc1ccccc1CNc1ccc(Br)cn1	-300*
N#C/C(C(=O)c1ccccc1)=C1/CCCCCN1	-113*
CCOC(=O)c1sc(NC(=O)Nc2ccc(Cl)cc2)cc1C	-135*
Cc1nc2sc(-c3ccccc3)cc2c(=O)n1/N=C/N(C)C	-156*
O=C(COc1ccc2c(c1)OCO2)Nc1ccccc1C(F)(F)F	-114*
CC(C(=O)N(C)C1CCS(=O)(=O)C1)N1C(=O)/C(=C/c2cccs2)SC1=S (centres undefined)	-83*
O=C(OCC(=O)N1CCCC1=O)c1nc(Cl)c(Cl)c(Cl)c1Cl	-131*
O=C(Nc1nccs1)c1csc2c1CCCC2	-129*
CC(=O)Nc1ccc(NC(=S)NC(=O)c2cc3ccccc3o2)cc1	-71*
O=C(Nc1ccc(Cl)cc1)Nc1ccc(Br)cn1	-103*
O=C(Nc1ccc2c(c1)OCCO2)c1cccc(C(=O)Nc2ccc3c(c2)OCCO3)c1	-148*
CC1=NC(=O)C(N=Nc2cccc(O)c2)N1c1ccccc1 (centres undefined)	-260*
CC[n+]1c(/C=C/c2ccc(OC(C)=O)c(OC)c2)ccc2ccccc21	-72*
C/C(=N\NC(=O)c1cccs1)c1ccc2ccccc2c1	-92*
CC(=O)N/C(=N\c1nc(C)cc(C)n1)Nc1ccc2ccccc2c1	-166*
CCN(CC)C(=O)COc1ccc(-c2ccccc2)cc1	-116*
CC(=O)Nc1ccc2nc(C3CC3)n(Cc3ccc(Cl)cc3)c(=O)c2c1	-165*
C=CC[n+]1c(-c2ccc(Cl)cc2Cl)csc1Nc1ccc(NC(C)=O)cc1	94
O=C(Nc1nc2ccccc2[nH]1)c1ccc(Cl)c([N+](=O)[O-])c1	-109*
O=C(CNCc1ccccc1Cl)Nc1ccc2c(c1)OCCO2	-117*
SMILES	aSyn 5UTR act
CCCOc1ccc(/C=N/Nc2ccccc2[N+](=O)[O-])c(O)c1	62
CCn1c(C)nc2cc(C(=O)NNC(=S)Nc3ccccc3)ccc21	-164*
CC(=O)N(c1nnc(-c2ccc(C)cc2)s1)C1CCCC1	-83*
Cc1cccc(C(=O)O/N=C(\N)c2ccc(Cl)cc2)c1	-108*
O=C(O)CSCC(=O)Nc1ccc(C2CCCCC2)cc1	108
COc1ccc(/C=C2/C(=O)N(c3ccccc3)N=C2C)cc1	61
CC(=O)n1c(Cl)c(NC(=O)CCl)c2ccccc21	-80*
COc1ccccc1CNC(=O)[C@@H]1CCCN1S(=O)(=O)c1ccc(C)cc1	-113*
Cc1cccc(C(=O)Nc2nnc(-c3ccc(C(C)(C)C)cc3)s2)c1	-102*
O=C(NC(=S)NC1CCCCCC1)c1cncc(Br)c1	-168*
O=C(Nc1ccc2nc(-c3ccccc3)[nH]c2c1)c1cccs1	-103*
O=C(CSc1ncn[nH]1)Nc1nc(-c2ccccc2)ns1	-63*
O=S(=O)(/N=C(/NC(=S)Nc1ccccc1)c1ccccc1)c1ccc(Cl)cc1	-99*
OCCCNc1cc(-c2ccnc(Nc3cccc(Cl)c3)n2)ccn1	110
Cc1ccc(-c2cn3c(n2)SCC3)cc1	-144*
O=C(c1cc(COc2ccc(F)c(F)c2)on1)N1CCSCC1	-94*
COc1cc(N/N=C(\C)c2ccc(N)cc2)nc(-c2ccccc2)n1	-62*
Cc1ccc(NC(=O)Nc2cnc3ccccc3c2)cc1	-144*
